Reference: PubChem BioAssay (Tox21)
Values without a mark were called inactive. The call rests on the fitted dose curve; in most records, active means well fitted curve in the direction sought with a large enough effect in the repeat runs; inconclusive means weak or mixed curves; inactive means no such curve, though single readings can be large; an effect the other way counts as inactive or inconclusive. Inconclusive results are not listed.

experiment: qHTS assay to identify small molecule HDAC inhibitors (AID 1259364); settings: HCT-116 HDAC-Glo I/II luminescence, 2 h; series mostly up to 92.4 µM; activity change, negative = inhibition: at the top concentration; further: top concentration of the series differs between compounds; nearly all actives have a fitted effect of over 45% in size
Outline: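 Endogenous HDAC class I/II activity was measured in wild-type HCT-116 cells by HDAC-Glo luminescence after 2 h compound treatment.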
On the % scale 0 is the no-effect control and ±100 the full control effect.

| SMILES | activity change, negative = inhibition [%] |
| --- | --- |
| C=CC(=O)OCCN(C)C | 1.18 |
| N#CC(Br)(Br)C(N)=O | -1.54 |
| O=[N+]([O-])c1cccc(CCl)c1 | -2.21 |
| CC(C)c1ccc(O)cc1 | 2.58 |
| CC(C)(C)C(=O)C(Cl)Cl | 2.56 |
| C=C(Cl)CSC(=S)N(CC)CC | -1.45 |
| CCOC(=O)N(C)N=O | 2.96 |
| [P]#[In] | -3.36 |
| c1ccc2c(c1)CCNC2 | 2.36 |

experiment: qHTS assay to identify small molecule HDAC inhibitors - cell viability counter screen (AID 1259365); settings: HCT-116 viability, CellTiter-Glo ATP luminescence, 2 h; series mostly up to 92.4 µM; activity change, negative = cytotoxicity: at the top concentration; further: nearly all actives have a fitted effect of over 50% in size
Outline: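 HCT-116 (wild type), 1,500 cells/well, overnight 37C/5% CO2; compound in DMSO 2hr; CellTiter-Glo 30min RT; luminescence read.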

| SMILES | activity change, negative = cytotoxicity |
| --- | --- |
| CON(C)C(=O)Nc1ccc(Br)c(Cl)c1 | -1.31% |
| CON(C)C(=O)Nc1ccc(Br)cc1 | 6.1% |
| C#CC(C)(C)O | -0.817% |
| ClCCCCCCCl | -3.41% |
| CNC(=O)Oc1cc(C)c(N(C)C)c(C)c1 | 15.1% |
| CCOC(=O)COc1ccc(Cl)cc1Cl | -4.75% |
| C[C@@H](N)[C@@H](O)c1ccccc1 | 4.51% [at 42.5 µM] |
| CC(=NC#N)N(C)Cc1ccc(Cl)nc1 | 2.23% |
| CCC(=O)OC1(c2ccccc2)CCN(C)CC1 | -10% |
| BrCCc1ccccc1 | -0.679% |
| CCC1(c2cccc(O)c2)CCCCN(C)C1 (centres undefined) | -2.37% [at 42.5 µM] |
| CN1COCN(Cc2cnc(Cl)s2)/C1=N\[N+](=O)[O-] | 2.9% |
| CCCCS(=O)(=O)Cl | -0.0182% |
| O=C(O)CBr | -7.62% |
| CCCC(C)(COC(N)=O)COC(N)=O | 0.968% |
| COC1=CC(=O)O[C@@H](/C=C/c2ccccc2)C1 | -3.3% |
| CC(Cl)(Cl)Cl | 9.21% |
| C=CCN1CC[C@]23CCCC[C@H]2[C@H]1Cc1ccc(O)cc13 | 2.41% [at 42.5 µM] |

| SMILES | activity change, negative = cytotoxicity |
| --- | --- |
| Cn1c(N)nc2c3cccnc3ccc21 | -1.56% |
| CCOC(=O)C(SP(=S)(OC)OC)c1ccccc1 (centres undefined) | -10.9% |
| O=c1[nH]c2ccccc2o1 | 5.15% |
| CC1=C2[C@H]3OC(=O)[C@@H](C)[C@@H]3CC[C@@]2(C)C=CC1=O | -0.914% [at 42.5 µM] |
| O=C(O)C(F)(F)C(F)(F)C(F)(F)C(F)(F)C(F)(F)C(F)(F)F | 3.86% |
| Cl/C=C/CCl | 2.88% |
| CC(C)C(C)(N)C#N (centres undefined) | -0.869% |
| CCC(=O)c1ccc(Cl)cc1 | 1.42% |
| CCN1CCCC1CNC(=O)C(O)(c1ccccc1)c1ccccc1 (centres undefined) | -0.719% [at 42.5 µM] |
| C=CC(=O)OCCN(C)C | 6.96% |
| N#CC(Br)(Br)C(N)=O | -3.71% |
| O=[N+]([O-])c1cccc(CCl)c1 | -0.31% |
| CC(C)c1ccc(O)cc1 | 2.71% |
| CC(C)(C)C(=O)C(Cl)Cl | -0.56% |
| C=C(Cl)CSC(=S)N(CC)CC | -1.14% |
| CCOC(=O)N(C)N=O | -1.13% |
| [P]#[In] | -1.55% |
| c1ccc2c(c1)CCNC2 | -5.18% |

experiment: qHTS assay to identify small molecule agonists of the sonic hedgehog signaling (Shh) pathway - cell viability counter screen (AID 1259366); settings: NIH/3T3 Gli1-Luc viability, CellTiter-Fluor, 24 h; series mostly up to 92.4 µM; viability change, negative = cytotoxic: at the top concentration; further: nearly all actives have a fitted effect of over 50% in size
Outline: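 CellTiter-Fluor fluorescence read-out, 1 hr at 37C, added after 23hr compound exposure. Cells: 3T3 Gli1-Luc, an NIH/3T3 clone with stably integrated Gli1-Luc reporter, plated 4hr before compound.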

| SMILES | viability change, negative = cytotoxic |
| --- | --- |
| CON(C)C(=O)Nc1ccc(Br)c(Cl)c1 | 1.65% |
| CON(C)C(=O)Nc1ccc(Br)cc1 | 5.77% |
| C#CC(C)(C)O | 0.11% |
| ClCCCCCCCl | -2.73% |
| CNC(=O)Oc1cc(C)c(N(C)C)c(C)c1 | -20.6% |
| CCOC(=O)COc1ccc(Cl)cc1Cl | 2.35% |
| C[C@@H](N)[C@@H](O)c1ccccc1 | 2.92% [at 42.5 µM] |
| CC(=NC#N)N(C)Cc1ccc(Cl)nc1 | 10.8% |
| CCC(=O)OC1(c2ccccc2)CCN(C)CC1 | -14.5% |
